This is part of a sample that, as a whole, favours compounds with a hit. Of some 83,000 tested, about 20% had one in any assay.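 How to read the values: 0–100, growth inhibition (40 = 60% inhibited); 0, no net growth; -100 to 0, cell death (-40 = 40% of starting cells died; -100 = all dead).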 A number with no mark means an inactive call. Active and inactive are the calls of the source. Rule for the calls: active = growth percent below 10; inactive = the rest.
tested on: MDA-MB-231 breast; experiment: NCI-60 one-dose screen, 48 h (100 = growth as untreated, 0 = no growth, -100 = all killed); settings: 10 µM unless noted

Row | SMILES | growth
1 | COC(=O)[C@@H]1CCCN1C(=O)[C@H]1CCCN1C(=O)[C@@H](Cc1c[nH]c2ccccc12)NC(=S)Nc1cc(C(F)(F)F)cc(C(F)(F)F)c1 | 25.4%
2 | Cc1ccc(F)cc1NC(=O)c1cc(Cl)ccc1Nc1ccccc1 | 69.7%
3 | CC1=C(C(=O)OCC2CCN(C(=O)OC(C)(C)C)CC2)[C@@H](c2cccc(C#N)c2)C2=C(CC(C)(C)CC2=O)N1 | 61.1%
4 | CCCCCCc1cc2cc(-c3csc(/C=C/c4ccccc4)n3)c(=O)oc2cc1O | -8.21% (active)
5 | COc1ccc(Br)c(/C=C2\SC(=Nc3ccc(O)cc3)NC2=O)c1 | 108%
6 | COc1ccc(Cn2c(Br)c3c(c2Br)-c2nc(N)sc2CC3)cc1 | 37%
7 | COC(=O)c1cc2c(n1Cc1ccccc1)-c1oncc1CCC2 | 64.2%
8 | CCOC(=O)c1sc(-c2ccc(OS(=O)(=O)c3ccccc3[N+](=O)[O-])c(C=O)c2)nc1C | 84%
9 | Clc1ncccc1Nc1ccc2nnc(-c3ccncc3)n2n1 | 105%
10 | O=C1NC(=O)C(=Cc2cn(Cc3cn(Cc4ccc(Cl)cc4Cl)nn3)c3ccccc23)C(=O)N1 | 81.9%
11 | CCCCCCn1c(=N)n(CC(O)COc2cccc(C)c2)c2ccccc21 (centres undefined) | -70.7% (active)
12 | O=C(Nc1ncc(Cc2cccc(C(F)(F)F)c2)s1)C1COc2ccccc2O1 (centres undefined) | 95.1%
13 | CN1C(=O)N(C)C2C1NN=c1s/c(=C\c3ccc([N+](=O)[O-])cc3)c(=O)n12 (centres undefined) | 75.1%
14 | O=C(c1nc2ccccc2[nH]1)C1C(c2ccc(F)cc2)C2CC3CCCCC3N2[C@@]12C(=O)Nc1ccc(Cl)cc12 (some centres undefined) | 43.3%
15 | COc1ccc(/C=C/C(=O)c2ccc3cc(OC)c(OC)cc3c2)cc1OC | 101%
16 | O=c1oc2ccc(F)cc2c(=O)n1-c1ccc(Br)cc1F | -22% (active)
17 | COc1cc(/C=C2\CN(S(=O)(=O)c3ccccc3)C/C(=C\c3cc(CN4CCCC4)c(O)c(OC)c3)C2=O)cc(CN2CCCC2)c1O | -32.7% (active)
18 | CC(C)C[C@H](C(=O)N[C@@H](C)C(N)=O)N1CC=CCN(O)S1(=O)=O | 98.3% [5 µM]
19 | CN(C)CCCNCc1ccc(-c2ccc(F)c(Cl)c2)o1 | 13.4%
20 | O=c1oc2ccc(-c3ccc(F)cc3F)cc2c(=O)n1-c1cccc(C(F)(F)F)c1 | -16% (active)

Row | SMILES | growth
21 | O=C(N=Nc1c(O)[nH]c2ccccc12)c1oc2ccccc2c1CN1CCN(c2ccccc2)CC1 | 24.6%
22 | O=C(Nc1ccc(Br)cc1F)c1cc(F)ccc1O | -25.5% (active)
23 | COc1cc(NC(=O)CCSc2nc3ccccc3c(=O)n2Cc2ccccc2)cc(OC)c1OC | 64.9%
24 | O=C(Nc1ccc(I)cc1F)c1cc(F)ccc1O | -23.7% (active)
25 | COc1nccc2cc3c(=O)n4c(cc5ccccc54)c(=O)n3c12 | 90.3%
26 | O=C(COc1cc(O)c2c(=O)cc(-c3ccccc3)oc2c1)Nc1ccccc1 | 72.9%
27 | O=c1oc2ccc(-c3ccc(F)cc3F)cc2c(=O)n1-c1ccc(Cl)c(C(F)(F)F)c1 | 56%
28 | CCN1CCN(c2cc(C)c3cc(NC(=O)c4ccc(OC)c(OC)c4)ccc3n2)CC1 | 47.9%
29 | COc1ccc(Cn2c(Br)c3c(c2-c2cc(OC)c(OC)c(OC)c2)CCc2sc(NC(C)=O)nc2-3)cc1 | 62.6%
30 | COc1ccccc1C(=O)O/N=C(\N)Cc1cccc2ccccc12 | 77.3%
31 | O=C(Nc1ccc(Cl)cc1F)c1cc(I)ccc1O | 52.8%
32 | O=C(O)CCC(=O)c1ccc(C2CCCCCC2)cc1 | 109%
33 | CCCCOCc1cc(CN2CCN(C)CC2)c(O)c2ncccc12 | 47.1%
34 | COC(=O)/C(CCC=C(C)C)=C1\[C@@H](OC(C)=O)C[C@@]2(C)[C@H]1C[C@@H](O)[C@H]1[C@@]3(C)CC[C@H](NCc4ccccc4)[C@@H](C)[C@@H]3CC[C@@]12C | 63.6%
35 | O=C(NC1C(O)OC(CO)C(O)C1O)NS(=O)(=O)c1ccc(Cl)cc1 (centres undefined) | 103%
36 | O=C(Nc1ccc(Br)cc1F)c1cc(Cl)ccc1O | -27.9% (active)
37 | CCOC(=O)c1c(C=O)nc2ccccc2c1/C=C/c1ccc(Cl)cc1 | 87.7%
38 | COc1cccc2cc(N(C)c3nc(C)nc4ccsc34)ccc12 | 28.9%
39 | COc1cc(/C=C/C(=O)c2c(C)nc3ccccc3c2/C=C/c2ccccc2)cc(OC)c1OC | -0.432% (active)
